Rab9 prom act: Rab9 promoter activation; Potency, µM (titrated, usually from 9.22 µM), hits mostly activators; AID 485297; 320,000 compounds, 2.8% hits; Huh7 Rab9 promoter-luciferase reporter, luminescence, 24 h; further: nearly all actives have a fitted effect of over 60% in size
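Huh7 cells stably carrying a Rab9 promoter-luciferase reporter, 1500 cells per well in OP-MEM I with 10% FBS, treated with compound 24 hours at 37C. Luciferase activity read by luminescence after 10 minutes with Amplite reagent.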
FLuc counter: firefly luciferase modulation, counter-screen for miR-21 project; purified FLuc, Km substrates, luminescence inhibition; 360,000 compounds, 6.9% hits; AID 588342; P08659; Potency, µM (series often up to 57.5 µM), actives largely listed as inhibitors; further: nearly all actives have a fitted effect of over 55% in size
Target sequence (P08659 whole entry, looked up): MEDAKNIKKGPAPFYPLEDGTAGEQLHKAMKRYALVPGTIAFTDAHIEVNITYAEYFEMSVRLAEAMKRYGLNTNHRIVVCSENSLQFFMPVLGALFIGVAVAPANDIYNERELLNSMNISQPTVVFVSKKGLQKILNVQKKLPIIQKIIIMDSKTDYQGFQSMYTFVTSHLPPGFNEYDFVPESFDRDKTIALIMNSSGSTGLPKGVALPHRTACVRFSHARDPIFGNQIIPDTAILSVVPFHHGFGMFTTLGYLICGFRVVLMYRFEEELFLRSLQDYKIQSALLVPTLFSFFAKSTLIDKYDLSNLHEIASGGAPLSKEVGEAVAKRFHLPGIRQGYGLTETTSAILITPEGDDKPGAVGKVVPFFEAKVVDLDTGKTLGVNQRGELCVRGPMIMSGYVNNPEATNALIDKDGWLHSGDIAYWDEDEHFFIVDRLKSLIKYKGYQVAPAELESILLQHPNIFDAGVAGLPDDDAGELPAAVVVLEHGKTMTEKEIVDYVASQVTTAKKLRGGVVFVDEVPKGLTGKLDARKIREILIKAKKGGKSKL
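Purified P. pyralis luciferase (10nM final) with 10uM D-luciferin and 10uM ATP (Km levels) in 50mM Tris acetate pH 7.5, 10mM Mg acetate, 0.01% Tween-20, 0.05% BSA; qHTS 6-point titration, ~60 µM downward; luminescence read.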
NPC1 prom act: activators of NPC1 promoter. Huh7 NPC1 promoter luciferase reporter, 24 h. Potency, µM (highest dose often 9.22 µM), hits mostly activators. 320,000 compounds, 2.4% hits. AID 485313; further: nearly all actives have a fitted effect of over 60% in size
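Huh7 reporter cells (NPC1 promoter driving luciferase) are dosed with compound for 24 h at 37 °C, 5% CO2; luciferase detection reagent is then added and luminescence measured after 10 min at ambient temperature.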
Luc counter: Kinase-Glo luciferase inhibition (counter-screen) | 200,000 compounds, 0.28% hits | Potency, µM (titrated, usually from 38.3 µM), most hits filed as inhibitors | Kinase-Glo luciferase, ATP luminescence, 8 min | AID 1379; further: nearly all actives have a fitted effect of over 60% in size
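Inhibition of Kinase-Glo luciferase light generation was assessed at 10 uM ATP in pH 7.2 imidazole buffer, with luminescence measured after eight minutes at ambient temperature.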
SMN2 splice enh: enhancers of SMN2 splice variant expression; AID 1458; HEK293 SMN2-luciferase splicing reporter, luminescence, 30-36 h; 210,000 compounds, 2.8% hits; Potency, µM (series often up to 46.1 µM), actives largely listed as activators; further: nearly all actives have a fitted effect of over 55% in size
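qHTS luciferase splicing reporter: luminescence rises when SMN2 exon 7 is included in transfected HEK293 cells. Compound exposure lasted 30-36 h at 37C, with 4.5 mM final sodium butyrate as control, followed by a ONE-Glo read.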
ELG1 genotoxic: induces genotoxicity in HEK293T cells with luciferase-tagged ELG1; AID 504466; 330,000 compounds, 1.3% hits; HEK293T ELG1-luciferase reporter, luminescence, 16 h; Potency, µM (series often up to 46 µM), most hits filed as activators; further: nearly all actives have a fitted effect of over 60% in size
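After overnight (16 hr) compound treatment at 37 °C, ELG1-luciferase HEK293T cells were lysed with ONE-Glo; luminescence quantified 30 min later at room temperature.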
A number is an active result; - = inactive; ? = inconclusive; . = no result given; [ ] = dose if it differs, or a comment. Compounds with a hit are over-represented: about 7.4% of the library has one in this group of screens. The call rests on the fitted dose curve; in most records, active means well fitted curve in the direction sought with a large enough effect; inconclusive means small, poorly fitted or top-dose-only effect, or another doubt; inactive means no such curve, though single readings can be large; an effect the other way counts as inactive or inconclusive.

SMILES	Rab9 prom act	FLuc counter	NPC1 prom act	Luc counter	SMN2 splice enh	ELG1 genotoxic
CCCn1cnc2c(sc3nc4c(cc32)CSC(C)(C)C4)c1=O	1.6µM	?	2.8µM	-	13µM	4.6µM
COc1ccccc1CNC(=O)c1cccc(S(=O)(=O)N(C)c2ccccc2)c1	-	-	-	.	.	-
O=C(N/N=C/c1ccc(F)cc1)c1ccc(OCc2ccccc2)cc1	-	-	-	.	.	-
Cc1ccc(NC(=O)C2Cc3ccccc3C(=O)O2)cc1 (stereo not drawn)	?	?	?	-	-	?
Cc1ccc(NC(=O)/C=C/c2cccc([N+](=O)[O-])c2)nc1	-	-	-	-	-	-
CCCCOC(=O)Nc1ccc(C(N)=O)cc1	?	15.1µM	?	-	?	23.1µM
O=C(NCCCl)Nc1ccccc1OCCOc1ccccc1NC(=O)NCCCl	-	-	-	.	.	-
Cc1ccc2cccc(OCC(=O)Nc3cccc(S(=O)(=O)N4CCCC4)c3)c2n1	-	-	-	.	.	-
CN1N=C2c3ccccc3CCC2C1c1ccc(F)cc1 (stereo not drawn)	2.51µM	?	?	.	.	-
CCOc1ccccc1C(=O)NN1C(=O)C2CCCCC2C1=O (stereo not drawn)	-	-	-	-	-	-
O=C(N/N=C/c1cccnc1)c1ccccc1Cl	-	10.7µM	-	.	.	-
Cc1ccc(-c2ccc(/C=C(\C#N)C(N)=S)n2C)cc1	?	4.78µM	?	.	.	-
C[C@H](NC(=O)c1ccccc1)C(=O)Nc1nc(-c2ccccn2)cs1	-	-	-	-	-	-
CCCn1c(=S)[nH]c2sc3c(c2c1=O)CCCC3	-	15µM	-	.	.	-
Cc1cc(C)c2c(N)c(C(=O)Nc3ccc(F)cc3)sc2n1	0.501µM	1.51µM	0.708µM	.	.	?
CCN(CC)C(=O)c1ccc(-c2cccs2)s1	3.5µM	11µM	2.5µM	.	.	?
Cc1ccc2sc(NC(=O)c3cccc(N4C(=O)CCC4=O)c3)nc2c1C	-	1.9µM	-	.	.	-
CCOC(=O)CCCSc1nc(-c2ccc3c(c2)OCO3)cc(C(F)(F)F)c1C#N	-	-	-	-	-	-
COc1cc(/C=C/C(=O)c2ccccc2O)cc(OC)c1OC	-	?	-	-	-	?
C/C=C/Cn1cccc(C(=O)Nc2ccc(OC)cc2)c1=O	?	23.9µM	?	-	-	-
c1ccc(Nc2nc3ccccc3n3cnnc23)cc1	-	-	-	-	-	-
COC(=O)c1oc2ccc(Cl)cc2c1N	-	-[2.3 µM]	-	-	?	-
CC(Oc1ccc(-c2nccc(-c3ccccn3)n2)cc1)C(=O)NN (stereo not drawn)	-	?	-	-	-	-
O=C(Nc1ccc2c(c1)CCC2)c1c(F)cccc1Cl	1.26µM	9.53µM	1.58µM	-	14.1µM	9.2µM
Cc1cc(N/C=C/C(=O)c2ccccc2)ccc1Br	3.2µM	0.48µM	?	.	.	?
SMILES	Rab9 prom act	FLuc counter	NPC1 prom act	Luc counter	SMN2 splice enh	ELG1 genotoxic
COc1ccc(-c2nc(CNC(=O)Nc3ccccc3)c(C)o2)cc1	.	-	.	.	.	.
O=C(CNc1ccccc1F)N/N=C/C1CC=CCC1 (stereo not drawn)	-	-	-	-	-	-
C=CCOC(=O)C(=O)/C=C/c1csc2ccccc12	-	26.9µM	-	.	.	?
Cc1ccc(NC(=O)C(C)Sc2nc(-c3ccccc3)c(C#N)c(=O)[nH]2)c(C)c1 (stereo not drawn)	.	12µM	.	.	.	.
O=C(NCc1nnnn1-c1ccc(F)c(F)c1)c1cc2ccccc2o1	-	-	-	.	.	-
Cc1ccc2c(CC(=O)Nc3nnc(C(C)C)s3)coc2c1C	.	-	.	.	-	.
CNc1ncnc2c1cnn2-c1ccc(C)c(C)c1	.	11µM	.	.	.	.
COc1cccc(-c2nn(C)c3sc(C(=O)NCc4ccc(OC)cc4OC)cc23)c1	.	-	.	.	-	.
COc1ccc(C(=O)N/N=C/c2c[nH]c3ccccc23)cc1	-	13µM	?	.	.	-
CCn1c(SCC(=O)c2ccc(Cl)cc2)nnc1-c1cccs1	-	24µM	-	-	-	-
Cc1cc(=O)[nH]c(N/N=C/c2c(C)nn(-c3ccccc3)c2Cl)n1	-	?	-	.	.	-
CCCn1c(C)cc(/C=C(\C#N)C(=O)OCC(=O)Nc2ccc(OC)c(Cl)c2)c1C	-	?	-	.	.	-
O=c1[nH]cccc1-c1nc2ccccc2[nH]1	-	?	?	.	.	?
CCOc1ccc(NC(=O)Nc2nnc(N3CCCCC3C)s2)cc1 (stereo not drawn)	.	-	.	.	.	.
CC(=O)c1ccc(NC(=O)c2nc(-c3ccccc3)n(-c3ccc(C)cc3)n2)cc1	.	15µM	.	.	.	.
Cn1cccc1C(=O)OCc1cc(-c2ccco2)on1	3.2µM	24µM	3.5µM	.	.	?
O=C(c1cc2cc(Br)ccc2[nH]1)N1CCc2ccccc21	-	-	5µM	.	.	-
O=C(Nc1ccc(Nc2ccccc2)cc1)c1ccc(F)cc1	-	19µM	-	.	.	-
Clc1ccc2nc(-c3ccc(Br)s3)cn2c1	?	0.34µM	-	-	0.71µM	0.41µM
CCOC(=O)c1ccc(NC(=O)N2CCOc3ccccc32)cc1	.	-	.	.	.	.
COc1cccc(/C(C)=N/NC(=O)c2ccc(N(C)C)cc2)c1	3.55µM	19µM	?	-	?	?
COc1ccc(CC(=O)N2CCN(c3ccccn3)CC2)cc1	-	-	-	-	-	-
CCC(CC)c1nnc(NC(=O)C2COc3ccccc3O2)s1 (stereo not drawn)	1.3µM	7.6µM	1.6µM	-	?	?
COc1ccc2c(c1OC)C(=O)N1c3ccccc3C(=O)OC21 (stereo not drawn)	.	.	.	-	-	.
COc1ccc2c(c1OC)C(=O)OC2Nc1nc(-c2cc3ccccc3oc2=O)cs1 (stereo not drawn)	0.447µM	8.49µM	0.891µM	?	2.24µM	?
SMILES	Rab9 prom act	FLuc counter	NPC1 prom act	Luc counter	SMN2 splice enh	ELG1 genotoxic
CCOC(=O)c1ccc(NS(=O)(=O)c2c(C)[nH]c(C)c2C(=O)N2CCCCC2)cc1	-	-	-	.	.	-[9.26 µM]
NC(=O)c1ccsc1NC(=O)COC(=O)/C=C/c1ccccc1	-	11µM	-	.	.	-
Cc1cccc(NC(=O)NC2CCCCCCC2)c1	3.5µM	11µM	1.6µM	.	.	?
O=C(CCCCCn1nnc2ccccc2c1=O)Nc1ccccc1Cl	-[1.84 µM]	-	-	.	.	-
CCC(C)NC(=O)CCn1c(=O)c2cccn2c2ccc(F)cc21 (stereo not drawn)	-	-	-	.	.	-
Cc1ccc(-c2nc(C)c(CCNS(=O)(=O)c3ccccc3F)s2)cc1	.	-	.	.	.	.
O=c1c(C(c2ccc(F)cc2)c2c(O)nc3n(c2=O)CCS3)c(O)nc2n1CCS2	-	-	-	.	.	-
O=C(CCS(=O)(=O)c1ccc(Br)cc1)Nc1ccc(Br)cc1F	-	-	-	-	?	-
O=C1SC(SCc2ccccc2Cl)=N/C1=C\c1ccc(C(=O)O)cc1	-	21µM	-	-	-	-
Cc1ccc2nc(-c3ccc(-c4cccc(Cl)c4)cc3)c(NCc3ccccc3)n2c1	-	?	-	.	.	-

Compound activity (PubChem BioAssay)
